Screening data: PubChem, Broad Institute
BL2 CD40 inh: inhibitors of CD40-induced NF-kB signaling, primary screen, BL2 cells, luciferase reporter, single point; CD40L-induced, 4 h; 83,000 tested, 0.94% active; inhibition, % at 10 µM; AID 1053188, 2014;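 active = mean inhibition of at least 50% with a set share of replicates also reaching that level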;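 note: 0% = neutral control wells and 100% = IKK inhibitor VII at 50 µM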
Active calls of the source: *; ! = a repeat was not active; [ ] = remark or other dose. The full list was thinned out, with hits kept by preference.

SMILES | BL2 CD40 inh
COc1ccc(Cl)c2sc(N(CCN(C)C)C(=O)CCS(=O)(=O)c3ccc(C)cc3)nc12 | 12
COc1ccc(S(=O)(=O)N(C)C[C@H]2Oc3ccc(NC(=O)Nc4ccc(C(F)(F)F)cc4)cc3C(=O)N([C@@H](C)CO)C[C@H]2C)cc1 | 61*[25 µM]
CO[C@@H]1CN(C)C(=O)c2ccc(NC(=O)C3CCCC3)cc2OC[C@@H](C)NC[C@@H]1C | -9
O=C(Nc1ccc(F)cc1)N1C[C@@H]2N[C@H](C1)C2c1ccc(/C=C/c2ccccc2)cc1 (stereo partly specified) | 25[25 µM]
O=C(Nc1ccccc1F)N1CCCCN2[C@H](CO)[C@H](c3ccc(/C=C/c4ccccc4)cc3)[C@H]2C1 | 89*[25 µM]
Cc1cc(C(=O)N2CCN(c3ncccn3)CC2)c(C)o1 | -6
C[C@H]1CN([C@@H](C)CO)C(=O)c2cccc(NC(=O)Nc3ccc4c(c3)OCO4)c2O[C@H]1CN(C)S(=O)(=O)c1cn(C)cn1 | -3
COC(=O)[C@@H]1[C@@H](CO)[C@@H]2Cn3c(ccc(C4=CCCC4)c3=O)[C@@H]2N1C(=O)C1CCCC1 | -10
CCOC(=O)N1CCN(S(=O)(=O)c2ccc3c(c2)CCN3C(=O)C2CCC2)CC1 | 3
CCn1cc(S(=O)(=O)Nc2ccc3c(c2)OCCO3)cn1 | 76*
CC(C)c1cn(CC[C@@H]2CC[C@H](NC(=O)C3CCCCC3)[C@H](CO)O2)nn1 | 1
C[C@@H]1CN([C@H](C)CO)C(=O)c2c(c3ccccc3n2C)-c2ccccc2CO[C@H]1CN(C)S(=O)(=O)c1ccc([N+](=O)[O-])cc1 | 37[25 µM]
O=C1c2ccccc2CCC1CNCCc1ccc(O)cc1 (stereo unspecified) | 91*[25 µM]
O=C(Nc1ccccc1)N1CC(=O)N2[C@H](CO)[C@H](c3ccc(C#CC4CCCCC4)cc3)[C@H]2C1 | 9[25 µM]
COC(=O)c1ccc(CSc2nnc(-c3ccccc3)n2C)o1 | 10
CCC(=O)N[C@@H]1CC[C@@H](CC(=O)NCc2ccccc2F)O[C@@H]1CO | 6[25 µM]
CS(=O)(=O)N1[C@H](C#N)[C@@H](c2ccc(C#Cc3cccc(F)c3)cc2)[C@H]1CO | -18[25 µM]
CCCNC(=O)N1[C@H](CO)[C@H](c2ccccc2)[C@H]1CNC(=O)c1ccc(F)cc1 | 14
CN1CCc2c(C#N)c(N3CCCCC3)nc(NCc3ccccc3)c2C1 | 35*
C[C@H]1CN([C@@H](C)CO)C(=O)c2c(c3ccccc3n2C)-c2ccccc2CO[C@H]1CN(C)C(=O)Nc1cccc(Cl)c1Cl | 23[25 µM]
COc1cccc(NC(=O)N2[C@@H]3CNC[C@H]2C3c2ccc(/C=C/c3ccccc3)cc2)c1 (stereo partly specified) | 60*!
COc1ccc2c3c(n(C)c2c1)[C@@H](CO)N(C(=O)Nc1ccc(F)cc1)CC31CCN(C(=O)Nc2c(C)noc2C)CC1 | 18[25 µM]
O=C(c1cc(-c2cccs2)on1)N1CCc2ccccc2C1 | -18
N#C[C@H]1[C@H](c2ccc(C#CC3CCCCC3)cc2)[C@@H](CO)N1C(=O)Nc1ccc(F)cc1 | 63*[25 µM]
COc1ccc2c3c([nH]c2c1)[C@H](CO)N(C(=O)Nc1ccc(F)cc1)CC31CN(Cc2cc(F)ccc2F)C1 | 56*[25 µM]
SMILES | BL2 CD40 inh
CC(=O)Nc1ccc(C=CC=Cc2cccc([N+](=O)[O-])c2)cc1 | -22
O=C(Nc1nccs1)C1CC(=O)N(c2ccc(F)cc2)C1 (stereo unspecified) | 1
CC1CC(C)C(=NNC(N)=O)C(C(O)CC2CCC(=O)NC2=O)C1 (stereo unspecified) | 56*
C[C@H]1CN([C@@H](C)CO)C(=O)c2ccccc2-c2ccccc2CO[C@@H]1CN(C)C(=O)c1ccccc1 | -5
COc1ccc2sc(N(CCCN(C)C)C(=O)c3ccc(C(=O)c4ccccc4)cc3)nc2c1 | 9
O=C(Nc1ccc(F)cc1)N1CCCCN2[C@@H](CO)[C@@H](c3ccc(C#Cc4ccccc4)cc3)[C@@H]2C1 | 63*
O=C(C[C@@H]1C[C@H]2c3cc(NC(=O)Cc4ccncc4)ccc3O[C@H]2[C@@H](CO)O1)NCCN1CCCCC1 | -1[25 µM]
N#C[C@H]1[C@H](c2ccccc2C2=CCCCC2)[C@H](CO)N1C(=O)CN1CCOCC1 | -1[25 µM]
CC1CCCC=CC2CC(OC(=O)CN(C)C)CC2C(O)C=CC(=O)O1 (stereo unspecified) | 83*
COc1ccc(CNC(=O)C[C@@H]2CC[C@H](NC(=O)c3ccc4c(c3)OCO4)[C@@H](CO)O2)cc1 | -7
Cc1noc(C)c1NC(=O)N[C@H]1CC[C@H](CCNC(=O)C2CCCCC2)O[C@@H]1CO | -6
CCOC(=O)c1c(SCCN2CCCCC2)n(-c2ccccc2)c(=S)n(-c2ccccc2)c1=O | 95*
C[C@H](CO)N1C[C@H](C)[C@@H](CN(C)Cc2ccc(Oc3ccccc3)cc2)Oc2ccc(N(C)C)cc2CC1=O | 23
CO[C@@H]1CN(C)C(=O)c2cccc(C#N)c2OCC[C@@H]2CC[C@@H](OC)[C@@H](CN(C)C(=O)[C@H]1C)O2 | -7[25 µM]
CC(=O)NC[C@@H]1[C@H](c2ccccc2)[C@@H](CO)N1C(=O)Cc1cccnc1 | -8[25 µM]
O=C(C[C@H]1CC[C@@H]2NC[C@@H](O)COC[C@H]2O1)NCCc1ccncc1 | 2[25 µM]
COc1ccccc1NC(=O)Nc1ccc2c(c1)OCCO2 | -75
CO[C@H]1CC[C@H]2CCN(C)C(=O)CCCN(C)C(=O)c3cc(C#N)ccc3OC[C@H]1O2 | 6[25 µM]
CO[C@H]1CN(C)C(=O)c2ccc(NC(=O)C3CCC3)cc2OC[C@@H](C)N(Cc2cccnc2)C[C@@H]1C | 1
Cc1ccc(-c2ccc(C3[C@@H]4CN(Cc5ccccc5)C[C@H]3N4)cc2)cc1 (stereo partly specified) | 3[25 µM]
COc1cccc(C#Cc2ccc([C@H]3[C@H](C#N)N(C(=O)C4CCCC4)[C@H]3CO)cc2)c1 | -35
CCC1(c2ncc[nH]2)Cc2ccccc2O1 (stereo unspecified) | -4[25 µM]
C[C@H]1CN([C@@H](C)CO)C(=O)c2ccccc2-c2ccccc2CO[C@@H]1CN(C)Cc1ccc(C(=O)O)cc1 | -13
Cc1ccc(S(=O)(=O)c2ccc([N+](=O)[O-])o2)cc1 | 109*
CS(=O)(=O)c1ccc(Cl)c(C(=O)OCC(=O)NC2CCCCCCC2)c1 | 21
SMILES | BL2 CD40 inh
COc1ccc2c3c(n(C)c2c1)[C@H](CO)NCC31CN(Cc2cc(-c3ccccc3)on2)C1 | 0
CC(=O)c1cccc(NC(=O)/C=C/c2ccc(S(=O)(=O)N3CCOCC3)cc2)c1 | 8
COc1ccccc1CNC(=O)C[C@@H]1C[C@@H]2c3cc(NC(=O)Nc4ccccc4F)ccc3O[C@@H]2[C@H](CO)O1 | 4[25 µM]
COc1ccc(C#Cc2ccc([C@@H]3[C@@H](CO)N4CCCCN(S(=O)(=O)c5cn(C)cn5)C[C@@H]34)cc2)cc1 | 43[25 µM]
C[C@H]1CN([C@@H](C)CO)C(=O)c2c(c3ccccc3n2C)-c2ccccc2CO[C@@H]1CN(C)Cc1ccc(C(F)(F)F)cc1 | 15
O=C(C1CC1)N1CC[C@@H]2[C@H](CO)Nc3ccc(C4=CCCCC4)cc3[C@@H]21 | 16
Cc1ccc(S(=O)(=O)C=CS(=O)(=O)c2ccc(C)cc2)cc1 | 101*
COC(=O)[C@H](C)NC(=O)Nc1ccc(S(N)(=O)=O)cc1 | 14
COc1ccc(C=C(C(=O)c2ccccc2)C(=O)c2ccccc2)cc1 | -99
